Beta apoptosis = inhibitors of cytokine-induced beta cell apoptosis, primary screen, luminescence; INS-1E cytokine-induced death, ATP luminescence, 48 h; percent of positive-control rescue, neutral wells zero; protection from apoptosis, % (no concentration beside the values); hit rate 0.8% among 300,000;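 active means Every replicate reaches about 75%, or at least half do and their mean reaches it too, limit read from the data; inconclusive means At least half of replicates reach the limit but their mean does not; inactive means Under half of replicates reach the limit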;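 further: 0% = cytokine-treated negative control wells and 100% = positive control rescue; higher means more ATP so stronger rescue from cytokine killing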
CSC inhib = cancer stem cell viability inhibitors, primary screen, luminescence | cancer stem cell-like cells viability | inhibition, % at 7.5 µM | hit rate 1.1% among 300,000 | AID 2717, 2010; in the data active means inhibition above about 75%; inconclusive means no clear call, values can overlap the other calls; tested in HMLE shEcad cells
aSyn 5UTR inh = MLPCN primary screen, SNCA 5' untranslated region; alpha-synuclein 5'UTR reporter, inhibitor activity; inhibition, % (tested at 7.5 µM); hit rate 0.82% among 300,000; AID 1813, 2009; in the data active means inhibition above about 60%; inconclusive means no clear call, values can overlap the other calls;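 further: H4 neuroglioblastoma cells stably carrying SNCA 5'UTR luciferase fusion; 0% = DMSO wells and 100% = positive control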
Bfl-1 A1 inh = caspase 3/7 activation in MEF A1-2A-BIM cells, primary screen, A1 inhibitor project, cell-based, luminescence, HTS; Caspase-Glo 3/7 luminescence, 3 h; percent of clofoctol response, vehicle zero; caspase activation, % (concentration not given with the values); hit rate 0.066% among 330,000;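 active means over half of replicate activation scores above 10%, or exactly half above 10 with the replicate mean above 10; inconclusive means replicate mean below 10 yet half the replicates above 10; inactive means over half of replicates below 10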
Mdm2-MdmX inh = inhibitors of human Mdm2-MdmX association, primary screen, cell-based, luminescence, split luciferase, SaOS-2, uHTS; SaOS-2 split-luciferase Mdm2/MdmX complementation; Protein Mdm4 (Homo sapiens) + E3 ubiquitin-protein ligase Mdm2 (Homo sapiens), …; hit rate 3% among 330,000; AID 485346, 2010; inhibition, % at 8 µM;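 active means inhibition of at least 50% at 8 µM in the primary screen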
Target sequence (O15151 whole entry, looked up): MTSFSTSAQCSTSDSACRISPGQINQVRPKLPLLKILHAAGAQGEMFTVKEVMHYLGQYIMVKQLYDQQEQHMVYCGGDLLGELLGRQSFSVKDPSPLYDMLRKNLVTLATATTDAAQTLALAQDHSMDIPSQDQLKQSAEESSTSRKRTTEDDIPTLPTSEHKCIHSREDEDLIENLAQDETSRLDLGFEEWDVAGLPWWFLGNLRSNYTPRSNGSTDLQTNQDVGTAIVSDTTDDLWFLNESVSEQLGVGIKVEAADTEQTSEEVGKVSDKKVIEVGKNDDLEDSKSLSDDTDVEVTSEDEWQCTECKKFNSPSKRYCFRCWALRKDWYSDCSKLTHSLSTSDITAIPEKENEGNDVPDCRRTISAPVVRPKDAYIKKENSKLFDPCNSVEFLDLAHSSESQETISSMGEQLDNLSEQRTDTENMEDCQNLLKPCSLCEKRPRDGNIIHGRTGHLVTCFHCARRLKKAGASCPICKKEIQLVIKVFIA
Target sequence (Q00987 whole entry, looked up): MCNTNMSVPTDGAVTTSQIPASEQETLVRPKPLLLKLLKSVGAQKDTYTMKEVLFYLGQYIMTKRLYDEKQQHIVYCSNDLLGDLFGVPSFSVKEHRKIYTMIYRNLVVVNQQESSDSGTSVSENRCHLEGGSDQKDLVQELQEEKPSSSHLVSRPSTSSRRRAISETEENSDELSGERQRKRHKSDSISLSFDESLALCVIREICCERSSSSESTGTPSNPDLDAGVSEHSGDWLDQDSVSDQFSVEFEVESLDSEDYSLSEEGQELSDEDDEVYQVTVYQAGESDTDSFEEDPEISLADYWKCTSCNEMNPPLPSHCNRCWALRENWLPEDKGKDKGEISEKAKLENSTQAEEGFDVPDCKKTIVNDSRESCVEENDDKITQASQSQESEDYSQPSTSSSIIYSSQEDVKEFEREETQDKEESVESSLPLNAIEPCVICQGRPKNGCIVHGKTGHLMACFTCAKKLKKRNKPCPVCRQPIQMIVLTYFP
Mdm2-MdmX conf = Mdm2-MdmX complex disruptors, retested hits, confirmation, luminescence, single concentration; shares compounds with Mdm2-MdmX inh; Mdm2-MdmX binding, luminescent assay; inhibition, % at 8 µM; hit rate 55% among 10,000; AID 489028, 2010; in the data active means inhibition above about 40%
FLuc counter = full-length luciferase signal inhibition, confirmation, counter-screen for Mdm2/MdmX interaction inhibitor project, cell-based, single concentration, SaOS-2 | shares compounds with Mdm2-MdmX inh | SaOS-2 full-length luciferase counterscreen, luminescence | inhibition, % at 8 µM | hit rate 77% among 6,200 | AID 504607, 2011;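 active means mean inhibition at 8 µM reaching about 37%, which flags the compound as non-specific, limit read from the data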;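 further: p53-null SaOS-2 cells with luciferase driven by a doxycycline-inducible promoter; compound on cells about two nights before reading with doxycycline added after day one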
The depositor's hits bear a star; ? = inconclusive; / = no result shown. Rows were chosen to be rich in hits. Some 4.1% of all compounds tested hit in one or more screens of this group.

SMILES	Beta apoptosis	CSC inhib	aSyn 5UTR inh	Bfl-1 A1 inh	Mdm2-MdmX inh	Mdm2-MdmX conf	FLuc counter
COc1ccccc1Nc1nnc(SCC(=O)NC(=O)Nc2ccc3c(c2)OCCO3)s1	-10	-8	1	-1	68*	57*	44*
Cc1ccc(CCC(=O)Nc2ncc(Cc3cccc(Cl)c3Cl)s2)o1	/	/	27	2	69*	66*	76*
CC(C)c1ccc(NC(=O)CCNS(=O)(=O)c2cc(Br)cnc2N)cc1	-2	20	-3	-1	12	/	/
Cc1cc(NC(=O)c2cnccn2)no1	/	/	-2	/	/	/	/
Cc1ccc(NC(=O)COC(=O)C2CCN(c3ccc(C(F)(F)F)cn3)CC2)cc1	-2	/	/	0	-40	/	/
COc1ccc(-c2nsc3c(N4CCCCC4)ncnc23)cc1	-5	58	85*	-7	66*	70*	55*
COC(=O)c1sc(S(=O)(=O)N2CCCCC2C)c(C(=O)OC)c1C (centres undefined)	-7	-9	/	0	-3	/	/
CCOC(=O)c1c(NC(=O)CSc2nnc(-c3c[nH]c4ccccc34)n2CCOC)sc2c1CCCC2	16	-6	24	0	43	/	/
Cc1nn(CC(=O)NCCCN2CCC(Cc3ccccc3)CC2)c(=O)c2cc(-c3ccccc3)nn12	5	36	-8	2	96*	69*	41*
CC[C@]12c3[nH]c4ccc(OC)cc4c3CCN1C(=O)C(CC(=O)NCCc1ccccn1)C[C@@H]2C(=O)N1CCN(C(=O)c2ccco2)CC1 (some centres undefined)	/	/	/	/	8	/	/
COc1ccc(Nc2ccc(OC)cc2)cc1	68	-8	-105	-1	22	/	/
COCCn1c(C)cc(C(=O)CSc2nnc3ccccn23)c1C	4	-5	55	-5	54*	62*	113*
Cc1nnc(NC(=O)c2cc(-c3ccco3)nc3ccccc23)s1	-3	1	9	0	31	/	/
O=C(c1cc([N+](=O)[O-])ccc1N1CCOCC1)N1CCOCC1	-10	-11	-12	0	-6	/	/
Cc1ccc(OCC(=O)N/N=C\c2c(C)[nH]n(-c3ccccc3)c2=O)c([N+](=O)[O-])c1	87*	16	-32	1	52*	27	/
CCOC(=O)c1sc(NNC(=O)c2ccc(C)cc2)nc1C	-4	3	-24	0	16	/	/
COc1ccc(NC(=O)Nc2ccc3c(c2)OCO3)c(C)c1	-1	10	-81	1	-32	/	/
Cc1cccc(-n2ncc3c(NCc4ccccc4)ncnc32)c1	28	57	-140	0	-1	/	/
Nc1[nH]nc2nc(NCc3ccccc3)c3c(c12)CCN(Cc1ccccc1)C3	-18	20	44	0	53*	20	/
CC(NC(=O)/C(C#N)=C/c1ccc(Cl)c([N+](=O)[O-])c1)c1ccccc1 (centres undefined)	0	11	0	0	100*	67*	29
COc1ccc(Cl)cc1NC(=O)c1nnn(CC(=O)Nc2ccc(OC)c(OC)c2)c1N	-4	-6	11	0	69*	40	32
O=C1Nc2ccccc2O/C1=C\c1c(F)cccc1Cl	2	15	-6	1	60*	42*	60*
CCOC(=O)Cc1n[nH]c(=O)c2ccccc12	-4	-8	11	1	18	/	/
CCN(C[C@H]1N[C@@](C)(C(=O)OC)[C@H]2C(=O)N(Cc3ccccc3)C(=O)[C@@H]12)C(=O)Nc1ccc(F)cc1	-5	/	/	-1	9	/	/
Cc1cccc(NC(=O)CSc2nc3ccc(NC(=O)CSc4nnnn4-c4ccccc4)cc3s2)c1C	1	-3	/	2	59*	-5	/
SMILES	Beta apoptosis	CSC inhib	aSyn 5UTR inh	Bfl-1 A1 inh	Mdm2-MdmX inh	Mdm2-MdmX conf	FLuc counter
COc1ccc(-c2cc(C(=O)Nc3cc(C)ccc3O)no2)cc1	-3	5	-132	-6	57*	-10	/
Cc1cc(C(=O)CN2CCC(C)CC2)c(C)n1-c1ccccc1F	5	-7	23	0	66*	76*	70*
Cc1ccccc1NC1=C/C(=N\S(=O)(=O)c2ccc(C(=O)O)cc2)c2ccccc2C1=O	107*	/	-69	0	85*	22	/
COc1ccc(-n2nc(C(=O)c3cccs3)cc(-c3nc4ccccc4[nH]3)c2=N)cc1	-19	49	-32	1	98*	49*	31
CN1C(=O)Cc2cc(S(=O)(=O)N3CCN(c4ccccc4F)CC3)ccc21	-1	5	-26	0	17	/	/
O=C(CC(=O)c1cc(Cl)ccc1O)c1ccccc1	21	15	-99	-2	40	/	/
CC(C)C[C@H](CO)N(Cc1ccccc1)S(=O)(=O)N(Cc1ccccc1)[C@@H](CO)CC(C)C	-5	107*	/	1	91*	10	/
CCCN(CCC)C(=O)c1cc2c(=O)n3cccc(C)c3nc2s1	6	-16	-21	0	-10	/	/
Cc1ccc(-n2c(O)c(/C=N/Nc3ccc(S(=O)(=O)N4CCOCC4)cc3[N+](=O)[O-])c3ccccc3c2=O)c(C)c1	30	-8	17	0	55*	26	/
O=C(CCN1C(=O)/C(=C/c2ccccc2)SC1=S)N1CCCCCC1	10	32	-62	0	95*	77*	52*
COc1ccc(-c2ccc3c(c2)S(=O)(=O)c2cccc(C(=O)NCCOc4ccccc4)c2C3=O)cc1OC	12	-4	/	2	76*	27	/
Cc1cc(C)cc(NC(=S)N2CCN(S(=O)(=O)c3ccccc3)CC2)c1	-1	0	/	1	17	/	/
COCCn1c(SCC(=O)NC2CCCC2)nnc1C(C)C	-1	-12	6	0	13	/	/
CN1CCN(c2ccccc2NC(=O)Cn2ncc3c([nH]c4ccccc43)c2=O)CC1	-12	-7	-9	1	38	/	/
Cc1cccc(NC(=O)c2ccc(C(=O)Nc3cccc(C)c3)nc2)c1	1	60	-12	1	56*	52*	56*
O=C(Nc1nccs1)c1cc(-c2ccccn2)nc2c(Cl)cccc12	4	7	5	3	78*	25	/
COc1ccccc1[C@]1(C)ON(c2ccccc2C(F)(F)F)C1=O	-12	48	/	1	92*	77*	37*
